From PubChem BioAssay come the findings set out here.

The nature of assay [1]: optical density shifts of acrAB sulA E. coli – strain DRC41, OD650, 48 h, E. coli filamentation inducer project, primary screen (AID 1152).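 Further: E. coli MC1000 strain DRC41 lacking acrAB efflux pump and sulA.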 The following applies: higher = more signal, called active from +8 up or from −8 down.
Assay [2] is described as follows: probe aLefty1 binding on compound microarray – biochemical, small-molecule microarray, 635/667 nm fluorescence, primary screen (AID 1153).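 Further: score merges spot fluorescence with signal-to-noise ratio from the scanned slide images.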 The following applies: higher = more signal.
Assay [3] in a line: plasmodial surface anion channel blockers, osmotic lysis – cell-based, P. falciparum Indochina, OD700, 1 h, primary screen (AID 1154). The following applies: P. falciparum Indochina infected RBC osmotic lysis, higher = more signal, called active from +8 up or from −8 down.
Assay [4] can be described thus: plasmodial surface anion channel blockers, osmotic lysis – cell-based, P. falciparum Indochina, OD700, 2 h, primary screen (AID 1155).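 Further: lysis reports solute entry through the parasite surface anion channel PSAC.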 The following applies: P. falciparum Indochina infected erythrocytes, higher = more signal, called active from +8 up or from −8 down.
The nature of assay [5]: changes in parasitized red cell lysis, either direction – P. falciparum Indochina, OD700, 3 h, PSAC antagonist project, primary screen (AID 1156). The conditions noted are these: P. falciparum-infected erythrocytes, osmotic lysis, higher = more signal, called active from +8 up or from −8 down.
Assay [6] is described as follows: plasmodial surface anion channel blockers, osmotic lysis – cell-based, P. falciparum Indochina, OD700, 18 h, primary screen (AID 1157). The conditions noted are these: P. falciparum Indochina infected erythrocytes, osmotic lysis OD700, 18 h; higher = more signal, called active from +8 up or from −8 down.
The nature of assay [7]: S6 kinase pathway phospho-S6 level changes – cell-based, A549, cytoblot, luminescence, serum-stimulated, primary screen (AID 1158).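 Further: serum-stimulated A549 lung adenocarcinoma cells; signal is phosphorylated S6 detected by cytoblot immunostaining with HRP secondary.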 The following applies: 5 h, higher = more signal.
Assay [8] addresses NADPH oxidase 2 (Homo sapiens) (UniProt P04839). Kind of assay: compounds shifting NOX2 Amplex Red fluorescence – cell-based, HEK293-NOX2, PMA-stimulated, NOX inhibitor project, primary screen (AID 1159). Further: test concentration not given here. The conditions noted are these: 45 min, higher = more signal, called active from +8 up or from −8 down.
Assay [9] addresses NADPH oxidase 4 (Homo sapiens) (UniProt Q9NPH5). The assay is described as follows: compounds shifting NOX4 Amplex Red fluorescence – cell-based, HEK293-NOX4, tetracycline-induced, NOX inhibitor project, primary screen (AID 1160). The following applies: HEK293-NOX4, Amplex Red H2O2 fluorescence, 45 min; higher = more signal, called active from +8 up or from −8 down.
The target of assay [10] is NADPH oxidase 5 (Homo sapiens) (UniProt Q96PH1). Kind of assay: compounds shifting NOX5 Amplex Red fluorescence – cell-based, HEK293-NOX5, NOX inhibitor project, primary screen (AID 1161). The conditions noted are these: HEK293-NOX5, ionomycin, 45 min, higher = more signal.
Sequence of NADPH oxidase 5 (Homo sapiens) (Q96PH1 whole entry, looked up): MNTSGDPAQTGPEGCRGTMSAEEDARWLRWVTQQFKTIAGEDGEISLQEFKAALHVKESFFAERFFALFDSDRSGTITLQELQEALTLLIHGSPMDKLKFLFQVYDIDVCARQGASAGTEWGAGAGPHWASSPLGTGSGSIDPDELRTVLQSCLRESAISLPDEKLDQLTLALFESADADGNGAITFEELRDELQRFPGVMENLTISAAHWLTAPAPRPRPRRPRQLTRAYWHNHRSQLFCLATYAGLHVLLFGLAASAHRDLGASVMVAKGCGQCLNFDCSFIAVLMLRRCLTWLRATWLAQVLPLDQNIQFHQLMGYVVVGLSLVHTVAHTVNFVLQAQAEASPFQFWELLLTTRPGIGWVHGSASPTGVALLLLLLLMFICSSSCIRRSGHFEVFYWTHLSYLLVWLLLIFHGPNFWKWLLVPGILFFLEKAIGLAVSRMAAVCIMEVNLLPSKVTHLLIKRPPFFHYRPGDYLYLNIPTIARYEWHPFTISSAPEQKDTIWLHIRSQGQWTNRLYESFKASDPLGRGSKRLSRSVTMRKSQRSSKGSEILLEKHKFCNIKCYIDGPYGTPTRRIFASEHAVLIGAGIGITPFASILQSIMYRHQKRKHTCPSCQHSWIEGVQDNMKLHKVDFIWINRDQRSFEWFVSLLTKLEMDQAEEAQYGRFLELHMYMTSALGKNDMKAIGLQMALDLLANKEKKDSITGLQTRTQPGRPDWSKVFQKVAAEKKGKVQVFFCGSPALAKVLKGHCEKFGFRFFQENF

The structures appear in SMILES notation. Calls of active or inactive are those of the source.

Sequence of NADPH oxidase 4 (Homo sapiens) (Q9NPH5 whole entry, looked up): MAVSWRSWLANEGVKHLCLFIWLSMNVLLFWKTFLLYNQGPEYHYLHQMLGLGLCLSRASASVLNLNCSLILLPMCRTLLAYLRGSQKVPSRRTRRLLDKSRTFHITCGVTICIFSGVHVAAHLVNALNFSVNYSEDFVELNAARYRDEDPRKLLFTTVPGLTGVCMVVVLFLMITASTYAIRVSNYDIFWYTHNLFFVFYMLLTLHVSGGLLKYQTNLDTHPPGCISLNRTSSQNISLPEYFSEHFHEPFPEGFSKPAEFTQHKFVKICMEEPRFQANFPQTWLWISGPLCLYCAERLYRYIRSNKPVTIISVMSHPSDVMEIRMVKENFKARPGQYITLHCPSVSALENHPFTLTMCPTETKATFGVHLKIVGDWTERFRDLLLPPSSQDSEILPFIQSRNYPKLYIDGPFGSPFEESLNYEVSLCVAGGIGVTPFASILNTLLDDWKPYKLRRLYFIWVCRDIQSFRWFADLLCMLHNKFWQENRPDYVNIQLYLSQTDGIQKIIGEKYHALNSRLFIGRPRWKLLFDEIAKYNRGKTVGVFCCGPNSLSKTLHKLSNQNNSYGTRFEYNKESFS
Sequence of NADPH oxidase 2 (Homo sapiens) (P04839 whole entry, looked up): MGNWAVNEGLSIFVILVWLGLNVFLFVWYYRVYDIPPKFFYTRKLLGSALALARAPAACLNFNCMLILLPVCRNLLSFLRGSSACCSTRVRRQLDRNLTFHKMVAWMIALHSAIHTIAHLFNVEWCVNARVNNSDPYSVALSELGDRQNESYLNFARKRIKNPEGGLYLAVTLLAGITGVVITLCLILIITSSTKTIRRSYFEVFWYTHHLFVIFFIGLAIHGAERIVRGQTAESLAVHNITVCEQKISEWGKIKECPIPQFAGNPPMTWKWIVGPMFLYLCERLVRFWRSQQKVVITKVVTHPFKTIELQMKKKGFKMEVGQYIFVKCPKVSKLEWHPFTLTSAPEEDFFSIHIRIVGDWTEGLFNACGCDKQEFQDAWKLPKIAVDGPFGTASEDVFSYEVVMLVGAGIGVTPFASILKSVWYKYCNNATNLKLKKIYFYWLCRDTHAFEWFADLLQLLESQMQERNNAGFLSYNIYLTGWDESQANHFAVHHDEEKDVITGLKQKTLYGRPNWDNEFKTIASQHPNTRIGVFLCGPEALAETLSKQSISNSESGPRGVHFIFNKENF

For `COc1ccc(C(O)C2C=CC3C(=O)N(c4ccccc4)C(=O)C3N2Nc2ccc([N+](=O)[O-])cc2)cc1OCc1ccccc1` (stereo not given), the z-score in [1] was -1.64 (inactive); in assay [3], 14.2 (active); in assay [4] it was 2.71 (inactive); in assay [5] it was 0.107 (inactive); in [6], 0.926 (inactive); in assay [7] it was -0.881. Moreover, the z-score in assay [8] is 0.151 (inactive); in assay [9] it was -0.18 (inactive); in assay [10], -1.29. In assay [2], this molecule returned a composite z-score of 1.55.
With `COC(=O)c1ccc(C(O)C2C=CC3C(=O)N(c4ccccc4)C(=O)C3N2Nc2ccc(C#N)cc2)o1` (stereo not given), the z-score in assay [1] was -0.855 (inactive); in [3], 6.87 (inactive); in assay [4], 1.66 (inactive); in [5], 1.36 (inactive); in assay [6], 0.975 (inactive); in assay [7], -0.757. Moreover, the z-score is -0.499 (inactive) in assay [8], -4.57 (inactive) in [9] and -2.23 in assay [10]. The molecule further had a composite z-score in [2] of 0.117.
In the case of `[N-]=[N+]=NCc1ccccc1[C@H]1OC(c2ccc(OCCCO)cc2)=N[C@@]1(CCS(=O)(=O)c1ccccc1)C(=O)N1CCOCC1`, the z-score in assay [1] is -0.0978 (inactive); in assay [3], 24.4 (active); in assay [4], 9.51 (active); in [5], 1.76 (inactive); in [6], 0.885 (inactive); in assay [7] it was -0.362. In addition, the z-score is 1.24 (inactive) in [8], 2.19 (inactive) in [9] and 1.98 in assay [10]. Moreover, the composite z-score in [2] was found to be 1.08.
Take `C=C(C(=O)CC[C@H](OC(C)=O)c1ccc(OCCO)cc1)C(C)C`: the z-score was 2.32 (inactive) in assay [1]; 1.73 (inactive) in [3]; -0.266 (inactive) in [4]; -1.84 (inactive) in [5]; -0.944 (inactive) in assay [6]; 0.823 in assay [7]. In addition, the z-score was -3.44 (inactive) in assay [8], -1.75 (inactive) in assay [9] and -3.36 in [10]. Besides, the composite z-score in assay [2] was found to be 0.0004.
On to `CCOC(=O)C[C@H]1[C@H](OC(=O)c2ccc(-c3ccccc3)cc2)[C@@H](NC(=O)c2ccc3ccccc3c2)c2cc(OCCCO)ccc2N1C(=O)Cc1ccc(OC)cc1`, for which the z-score in assay [1] is 0.107 (inactive); in [3], 2.49 (inactive); in assay [4], 0.927 (inactive); in assay [5], 1.21 (inactive); in assay [6] it was 0.263 (inactive); in assay [7], 0.452. Besides, the z-score in assay [8] was -1.1 (inactive); in [9], -0.0144 (inactive); in [10] it was -1.47. The composite z-score in assay [2] is -0.304.
On to `COCCOC(=O)N1C(=O)[C@@]2(c3cc(C#CCNC(N)=O)ccc31)[C@H](c1ccc(O)cc1)N1[C@H](c3ccccc3)[C@H](c3ccccc3)OC(=O)[C@H]1[C@@H]2C(=O)NC[C@H](O)c1ccccc1`, for which the z-score in assay [1] was -0.388 (inactive); in assay [3], 1.3 (inactive); in [4] it was 1.1 (inactive); in [5] it was 0.205 (inactive); in assay [6], 0.559 (inactive); in assay [7] it was 0.155. Moreover, the z-score in assay [8] is 1.01 (inactive); in assay [9], 0.326 (inactive); in assay [10], 0.253. In assay [2], this molecule gave a composite z-score of 0.101.
Regarding `COc1ccc(C(=O)Nc2cccc(CN3C(=O)[C@@]4(O[C@@H](CCn5cc(CCO)nn5)[C@H]([Si](C)(C)c5ccc(OC)cc5)[C@H]4C)c4ccccc43)c2)cc1`, the z-score in [1] is -2.23 (inactive); in [3], 13.4 (active); in [4], 2.74 (inactive); in assay [5] it was 0.318 (inactive); in assay [6], 1.26 (inactive); in assay [7], -0.782. Besides, the z-score in assay [8] is -3.75 (inactive); in assay [9], -0.389 (inactive); in assay [10] it was 2.37. The composite z-score in assay [2] is 0.223.
In the case of `COC(=O)C[C@H]1O[C@]2(C(=O)N(Cc3ccccc3)c3ccc(NC(C)=O)cc32)[C@@H](C)[C@@H]1[Si](C)(C)c1ccc(OC)cc1`, the z-score in [1] was -0.202 (inactive); in assay [3], 2.19 (inactive); in assay [4], 0.984 (inactive); in [5], 0.659 (inactive); in assay [6], 0.304 (inactive); in assay [7] it was 0.186. Further, the z-score in [8] is -0.0156 (inactive); in assay [9], 0.288 (inactive); in assay [10] it was 2.89. In addition, the composite z-score in assay [2] was -0.179.
Turning to `CC(C)CNC(=O)[C@@]1(c2ccc([N+](=O)[O-])cc2)CC(=O)N(CC23CC4CC(CC(C4)C2)C3)[C@@H]1c1ccc(CO)cc1`, the z-score is 2.76 (inactive) in [1]; 2.75 (inactive) in assay [3]; -0.14 (inactive) in [4]; 0.856 (inactive) in assay [5]; -0.36 (inactive) in assay [6]; 0.802 in assay [7]. Also, the z-score in assay [8] is -0.129 (inactive); in [9] it was -1.06 (inactive); in assay [10], 0.965. In assay [2], this molecule returned a composite z-score of 0.227.
`C=C[C@H](COC(C)=O)N(Cc1ccc(OC(C)=O)c(OC)c1)S(=O)(=O)c1ccc(Br)cc1`: the z-score is 1.49 (inactive) in assay [1]; 3.23 (inactive) in assay [3]; -1.11 (inactive) in assay [4]; -0.827 (inactive) in assay [5]; -1.15 (inactive) in assay [6]; 2 in assay [7]. The z-score is -4.68 (inactive) in assay [8], -0.87 (inactive) in assay [9] and -1.95 in [10]. This molecule displayed a composite z-score in assay [2] of 0.19.
Turning to `CC(C)NC(=O)[C@@H]1c2ccccc2C(=O)N(Cc2ccccc2)[C@H]1c1ccc(CO)cc1`, the z-score in assay [1] was -0.355 (inactive); in assay [3], 1.36 (inactive); in assay [4] it was 0.573 (inactive); in assay [5], 1.65 (inactive); in [6] it was 0.351 (inactive); in [7], 0.0506. Also, the z-score was -0.767 (inactive) in [8], 0.333 (inactive) in assay [9] and -1.66 in [10]. This molecule came in with a composite z-score in [2] of 0.108.
As to `O=C1O[C@H](c2ccccc2)[C@H](c2ccccc2)N2[C@H]1[C@@H](C(=O)Nc1nc3ccccc3s1)[C@]1(C(=O)Nc3ccccc31)[C@H]2c1ccc(O)cc1`, the z-score is -0.626 (inactive) in [1]; 1.53 (inactive) in assay [3]; 2.51 (inactive) in assay [4]; 0.486 (inactive) in assay [5]; 1.69 (inactive) in [6]; 0.192 in [7]. In addition, the z-score is 0.844 (inactive) in assay [8], 0.479 (inactive) in assay [9] and 0.201 in assay [10]. In addition, the composite z-score in [2] is -0.294.
In the case of `CCCC[C@H]1OB(O)C[C@H]2C1=C(C)C[C@H]1C(=O)N(Cc3ccccc3)C(=O)[C@H]12`, the z-score in assay [1] was 1.53 (inactive); in assay [3] it was 1.27 (inactive); in assay [4] it was 0.0503 (inactive); in assay [5], -0.348 (inactive); in assay [6], 0.157 (inactive); in assay [7], 0.918. Further, the results for the z-score in assay [8], in assay [9] and in assay [10] were 0.0393 (inactive), 0.765 (inactive) and 0.789, respectively. The composite z-score in assay [2] is -0.147.
